Data from the supplement of paper PMC10849652.
The full data set covers some 7,900 targets. This sample favours those with a hit. About 0.6% of all pairs of compound and target were hits. A number with no mark means an inactive call.

Assays:
Assay in all cases: log2 fold change, soluble protein after heating vs DMSO (PISA); higher = thermal stabilisation; K562 cells, 10 uM, 30 min; active = over 0.2 and 3.5 SD of the protein, either way, in both replicates (recomputed)
[1] = compound: CC1=C(C=C(C=C1)NC(=O)C2=CC(=CC=C2)C(C)(C)C#N)NC3=CC4=C(C=C3)N=CN(C4=O)C
In short: (§1)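 Soluble protein was defined as the supernatant after 21,000xg for 90 min. It came from K562 cells at 2×10^6 cells/mL given 10 μM compound for 30 min, heated in aliquots for 3 min across 48°C-58°C, pooled, and extracted in PBS with 0.5% NP-40 at 4°C, and was quantified by TMTpro 16plex LC-MS/MS with equalised channel sums. Thermal stability against control samples, from duplicates, is reported as log2 fold change.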

[2] = compound: CC1=C(C=C(C=C1)NC(=O)C2=CC(=CC=C2)N(C)C)NC(=O)C3=CC=C(C=C3)O
In short: as §1

[3] = compound: CC1=CC=C(C=C1)SC2=C3C=C(SC3=CN=C2)C(=O)N
In short: as §1

[4] = compound: CC1=NC(=CC=C1)C2=C(N=C(N2)C(C)(C)C)C3=CC4=NC=CN=C4C=C3
In short: as §1

Nexturastat A = compound: CCCCN(Cc1ccc(C(=O)NO)cc1)C(=O)Nc1ccccc1 [Nexturastat A]
In short: as §1

vemurafenib = compound: CCCS(=O)(=O)Nc1ccc(F)c(C(=O)c2c[nH]c3ncc(-c4ccc(Cl)cc4)cc23)c1F [vemurafenib]
In short: as §1

[5] = compound: CCCS(=O)(=O)Nc1ccc(F)c(C(=O)c2c[nH]c3ncc(Cl)cc23)c1F
In short: as §1

[6] = compound: CCCc1cc(C)[nH]c(=O)c1CNC(=O)c1cc(-c2ccnc(N3CCN(C)CC3)c2)cc2c1cnn2C(C)C
In short: as §1

givinostat = compound: CCN(CC)Cc1ccc2cc(COC(=O)Nc3ccc(C(=O)NO)cc3)ccc2c1 [givinostat]
In short: as §1

barasertib = compound: CCN(CCCOc1ccc2c(Nc3cc(CC(=O)Nc4cccc(F)c4)[nH]n3)ncnc2c1)CCOP(=O)(O)O [barasertib]
In short: as §1

[7] = compound: CC[C@@H]1C(=O)N(C)c2cnc(Nc3ccc(C(=O)NC4CCN(C)CC4)cc3OC)nc2N1C1CCCC1
In short: as §1

volasertib = compound: CC[C@@H]1C(=O)N(C)c2cnc(Nc3ccc(C(=O)N[C@H]4CC[C@H](N5CCN(CC6CC6)CC5)CC4)cc3OC)nc2N1C(C)C [volasertib]
In short: as §1

[8] = compound: CC[C@H](C)N1C=C(C2=C(C=C(C=C21)C3=CN=C(C=C3)N4CCNCC4)C(=O)NCC5=C(C=C(NC5=O)C)C)C
In short: as §1

epoxomicin = compound: CC[C@H](C)[C@@H](C(=O)N[C@@H]([C@@H](C)O)C(=O)N[C@@H](CC(C)C)C(=O)[C@]1(CO1)C)NC(=O)[C@H]([C@@H](C)CC)N(C)C(=O)C [epoxomicin]
In short: as §1

[9] = compound: CCn1c(C(=O)N(C2CC2)C2CC2)cc2c3c(ncn3C)c(Nc3cc(C)n(C)n3)nc21
In short: as §1

[10] = compound: CCn1cc(-c2ccnc3[nH]c(-c4cccc(CN(C)C)c4)cc23)c(-c2ccc(NC(=O)N(C)C)cc2)n1
In short: as §1

[11] = compound: CN(C)CC(=O)Nc1ccc2[nH]c(=O)c3ccccc3c2c1
In short: as §1

rosiglitazone = compound: CN(CCOC1=CC=C(C=C1)C[C@H]2C(=O)NC(=O)S2)C3=CC=CC=N3 (racemic) [rosiglitazone]
In short: as §1

[12] = compound: CN1C2=C(C3=C1C(=O)N(N=C3)CC4=CC(=CC=C4)N)SC(=C2)S(=O)C
In short: as §1

[13] = compound: CN1CCC(CNc2ccc3ncc(-c4cccc(OC(F)(F)F)c4)n3n2)CC1
In short: as §1

Chain of UniProt Q99590 (Q99590 whole entry, looked up): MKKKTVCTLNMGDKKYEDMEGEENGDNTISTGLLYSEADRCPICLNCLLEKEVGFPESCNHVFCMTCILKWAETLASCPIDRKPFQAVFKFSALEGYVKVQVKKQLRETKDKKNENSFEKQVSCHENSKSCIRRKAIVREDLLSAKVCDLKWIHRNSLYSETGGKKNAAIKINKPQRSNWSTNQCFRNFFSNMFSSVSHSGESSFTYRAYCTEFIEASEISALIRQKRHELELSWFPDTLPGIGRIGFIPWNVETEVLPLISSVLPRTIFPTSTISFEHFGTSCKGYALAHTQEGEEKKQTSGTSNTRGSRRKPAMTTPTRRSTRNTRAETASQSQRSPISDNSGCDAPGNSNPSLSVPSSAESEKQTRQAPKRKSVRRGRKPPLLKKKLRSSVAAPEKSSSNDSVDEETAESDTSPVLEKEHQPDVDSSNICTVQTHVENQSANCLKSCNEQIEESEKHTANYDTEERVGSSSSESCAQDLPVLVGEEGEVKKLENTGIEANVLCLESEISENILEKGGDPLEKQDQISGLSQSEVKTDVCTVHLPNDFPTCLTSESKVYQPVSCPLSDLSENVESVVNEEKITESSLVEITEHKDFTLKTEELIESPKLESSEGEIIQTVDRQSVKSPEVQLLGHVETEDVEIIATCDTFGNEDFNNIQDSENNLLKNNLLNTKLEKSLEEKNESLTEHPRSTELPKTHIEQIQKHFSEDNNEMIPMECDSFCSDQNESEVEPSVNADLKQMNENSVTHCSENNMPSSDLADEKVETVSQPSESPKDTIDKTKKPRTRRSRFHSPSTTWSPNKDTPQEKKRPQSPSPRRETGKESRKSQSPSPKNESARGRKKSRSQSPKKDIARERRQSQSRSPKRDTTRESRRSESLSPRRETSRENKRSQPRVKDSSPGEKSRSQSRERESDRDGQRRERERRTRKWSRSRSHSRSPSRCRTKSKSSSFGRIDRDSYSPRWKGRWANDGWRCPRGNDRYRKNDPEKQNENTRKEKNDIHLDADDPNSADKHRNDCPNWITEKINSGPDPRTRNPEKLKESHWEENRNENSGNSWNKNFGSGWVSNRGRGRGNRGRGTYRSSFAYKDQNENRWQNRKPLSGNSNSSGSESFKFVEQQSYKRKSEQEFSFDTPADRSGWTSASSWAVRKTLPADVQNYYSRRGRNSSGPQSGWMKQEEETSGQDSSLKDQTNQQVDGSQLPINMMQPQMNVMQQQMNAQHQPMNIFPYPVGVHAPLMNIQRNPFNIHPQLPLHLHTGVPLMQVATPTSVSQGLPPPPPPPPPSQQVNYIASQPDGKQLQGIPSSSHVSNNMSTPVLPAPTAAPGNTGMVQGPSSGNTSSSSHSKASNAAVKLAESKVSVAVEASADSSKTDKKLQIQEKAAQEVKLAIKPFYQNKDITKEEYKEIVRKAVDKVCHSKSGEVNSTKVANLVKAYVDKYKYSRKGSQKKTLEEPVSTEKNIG
Chain of UniProt O94979 (O94979 whole entry, looked up): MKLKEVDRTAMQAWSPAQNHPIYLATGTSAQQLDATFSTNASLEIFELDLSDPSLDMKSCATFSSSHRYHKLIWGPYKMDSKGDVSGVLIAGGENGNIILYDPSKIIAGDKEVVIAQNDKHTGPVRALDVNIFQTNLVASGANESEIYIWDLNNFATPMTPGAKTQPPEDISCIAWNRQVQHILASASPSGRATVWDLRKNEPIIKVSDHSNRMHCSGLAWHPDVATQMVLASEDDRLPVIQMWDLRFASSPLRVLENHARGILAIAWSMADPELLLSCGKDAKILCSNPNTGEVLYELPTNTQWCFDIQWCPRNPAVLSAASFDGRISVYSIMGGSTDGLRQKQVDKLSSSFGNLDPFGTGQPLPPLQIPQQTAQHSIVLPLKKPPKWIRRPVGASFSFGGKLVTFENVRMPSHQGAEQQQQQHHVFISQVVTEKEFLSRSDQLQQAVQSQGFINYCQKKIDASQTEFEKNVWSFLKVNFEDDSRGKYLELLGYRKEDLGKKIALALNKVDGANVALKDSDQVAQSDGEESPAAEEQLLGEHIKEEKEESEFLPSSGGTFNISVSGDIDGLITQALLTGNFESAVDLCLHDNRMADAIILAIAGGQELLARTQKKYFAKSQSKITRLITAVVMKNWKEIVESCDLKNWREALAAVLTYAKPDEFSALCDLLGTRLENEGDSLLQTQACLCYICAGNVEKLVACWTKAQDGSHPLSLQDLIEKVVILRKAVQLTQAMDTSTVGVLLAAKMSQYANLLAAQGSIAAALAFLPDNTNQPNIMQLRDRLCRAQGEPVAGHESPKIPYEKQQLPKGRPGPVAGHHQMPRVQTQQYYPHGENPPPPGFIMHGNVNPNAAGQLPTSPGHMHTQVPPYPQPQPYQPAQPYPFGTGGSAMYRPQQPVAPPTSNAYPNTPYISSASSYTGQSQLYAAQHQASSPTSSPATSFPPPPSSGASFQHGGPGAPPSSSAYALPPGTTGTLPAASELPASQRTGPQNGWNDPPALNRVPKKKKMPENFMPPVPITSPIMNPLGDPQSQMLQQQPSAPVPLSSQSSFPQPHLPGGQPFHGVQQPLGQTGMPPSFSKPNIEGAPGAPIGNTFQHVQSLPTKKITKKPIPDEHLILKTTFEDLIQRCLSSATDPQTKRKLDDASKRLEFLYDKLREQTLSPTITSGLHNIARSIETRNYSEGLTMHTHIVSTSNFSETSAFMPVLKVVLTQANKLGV
Chain of UniProt Q99719 (Q99719 whole entry, looked up): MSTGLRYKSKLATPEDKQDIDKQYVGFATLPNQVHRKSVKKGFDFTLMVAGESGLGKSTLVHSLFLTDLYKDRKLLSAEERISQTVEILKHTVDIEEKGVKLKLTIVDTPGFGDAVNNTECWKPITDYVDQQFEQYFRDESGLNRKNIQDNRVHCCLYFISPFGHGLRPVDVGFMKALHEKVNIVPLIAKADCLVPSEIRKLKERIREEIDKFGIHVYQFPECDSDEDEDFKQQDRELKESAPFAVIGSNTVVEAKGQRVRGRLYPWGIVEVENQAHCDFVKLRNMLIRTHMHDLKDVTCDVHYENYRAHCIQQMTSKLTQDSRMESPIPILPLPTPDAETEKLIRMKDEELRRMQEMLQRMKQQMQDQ
Chain of UniProt Q8NBJ9 (Q8NBJ9 whole entry, looked up): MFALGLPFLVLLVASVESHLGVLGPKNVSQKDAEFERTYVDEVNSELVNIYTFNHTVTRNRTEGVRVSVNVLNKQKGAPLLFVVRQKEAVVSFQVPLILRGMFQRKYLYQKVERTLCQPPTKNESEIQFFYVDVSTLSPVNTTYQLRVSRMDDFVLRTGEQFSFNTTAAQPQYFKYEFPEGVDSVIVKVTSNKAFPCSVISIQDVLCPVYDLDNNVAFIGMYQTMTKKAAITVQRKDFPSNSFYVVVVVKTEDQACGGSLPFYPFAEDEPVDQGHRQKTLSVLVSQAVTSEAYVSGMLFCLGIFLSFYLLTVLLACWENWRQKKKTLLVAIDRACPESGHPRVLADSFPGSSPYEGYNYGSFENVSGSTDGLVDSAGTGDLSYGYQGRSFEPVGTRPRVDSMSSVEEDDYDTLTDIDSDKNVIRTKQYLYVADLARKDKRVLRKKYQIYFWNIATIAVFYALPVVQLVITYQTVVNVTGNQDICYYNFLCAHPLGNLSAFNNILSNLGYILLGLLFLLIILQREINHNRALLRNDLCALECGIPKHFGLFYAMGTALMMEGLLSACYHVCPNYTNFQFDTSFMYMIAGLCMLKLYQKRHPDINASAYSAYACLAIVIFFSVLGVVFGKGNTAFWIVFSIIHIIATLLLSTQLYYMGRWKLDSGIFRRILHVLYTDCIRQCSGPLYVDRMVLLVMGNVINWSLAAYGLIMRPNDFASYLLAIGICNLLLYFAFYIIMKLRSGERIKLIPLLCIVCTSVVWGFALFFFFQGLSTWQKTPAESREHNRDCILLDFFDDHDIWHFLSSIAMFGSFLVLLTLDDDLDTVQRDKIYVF
Chain of UniProt O95486 (O95486 whole entry, looked up): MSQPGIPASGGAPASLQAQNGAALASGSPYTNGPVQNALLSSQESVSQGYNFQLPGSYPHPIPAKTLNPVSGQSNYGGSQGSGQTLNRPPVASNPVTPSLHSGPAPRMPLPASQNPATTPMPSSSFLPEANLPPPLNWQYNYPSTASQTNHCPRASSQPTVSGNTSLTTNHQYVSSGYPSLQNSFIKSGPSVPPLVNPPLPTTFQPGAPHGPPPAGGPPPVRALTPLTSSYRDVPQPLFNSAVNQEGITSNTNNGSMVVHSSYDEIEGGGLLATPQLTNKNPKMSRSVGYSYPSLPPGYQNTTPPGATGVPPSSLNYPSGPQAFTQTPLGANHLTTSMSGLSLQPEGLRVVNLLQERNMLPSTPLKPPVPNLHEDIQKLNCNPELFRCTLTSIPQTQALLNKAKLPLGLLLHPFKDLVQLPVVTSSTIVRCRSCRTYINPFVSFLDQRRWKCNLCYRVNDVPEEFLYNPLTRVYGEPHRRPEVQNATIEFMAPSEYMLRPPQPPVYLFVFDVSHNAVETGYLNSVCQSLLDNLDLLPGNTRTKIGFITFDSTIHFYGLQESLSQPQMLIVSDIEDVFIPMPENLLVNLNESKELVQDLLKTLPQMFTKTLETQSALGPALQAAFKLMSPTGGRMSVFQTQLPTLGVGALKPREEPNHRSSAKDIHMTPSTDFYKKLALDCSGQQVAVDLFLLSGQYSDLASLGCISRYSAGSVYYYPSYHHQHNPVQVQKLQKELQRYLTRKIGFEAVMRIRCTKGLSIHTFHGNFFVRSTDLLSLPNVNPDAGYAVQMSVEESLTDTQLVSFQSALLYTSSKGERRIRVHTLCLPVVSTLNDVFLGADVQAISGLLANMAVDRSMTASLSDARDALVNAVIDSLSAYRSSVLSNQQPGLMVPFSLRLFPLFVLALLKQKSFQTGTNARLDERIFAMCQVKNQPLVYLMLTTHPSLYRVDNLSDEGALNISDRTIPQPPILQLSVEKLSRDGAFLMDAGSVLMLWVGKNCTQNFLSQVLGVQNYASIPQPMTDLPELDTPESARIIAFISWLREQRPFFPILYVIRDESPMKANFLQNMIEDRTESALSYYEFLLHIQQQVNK

Target | log2 fold change [1] | log2 fold change [2] | log2 fold change [3] | log2 fold change [4] | log2 fold change (Nexturastat A) | log2 fold change (vemurafenib) | log2 fold change [5] | log2 fold change [6] | log2 fold change (givinostat) | log2 fold change (barasertib) | log2 fold change [7] | log2 fold change (volasertib) | log2 fold change [8] | log2 fold change (epoxomicin) | log2 fold change [9] | log2 fold change [10] | log2 fold change [11] | log2 fold change (rosiglitazone) | log2 fold change [12] | log2 fold change [13]
SEC24A (UniProt O95486) | 0.025 | -0.089 | 0 | 0.012 | -0.04 | 0.023 | 0.051 | 0.08 | 0.072 | 0.006 | -0.077 | -0.253 (active) | 0.018 | 0.055 | -0.05 | 0.003 | 0.065 | 0.051 | -0.054 | -0.029
RPS14 (UniProt P62263) | 0.03 | 0 | -0.041 | -0.004 | 0.102 | -0.066 | -0.038 | 0.046 | 0.023 | -0.04 | 0.043 | 0.362 | 0.023 | -0.031 | 0.015 | 0.122 | -0.066 | -0.056 | 0.095 | 0.158
SEPTIN5 (UniProt Q99719) | 0.026 | 0 | 0.007 | 0.003 | -0.06 | -0.015 | -0.015 | 0.104 | -0.006 | -0.013 | 0.03 | 0.047 | -0.003 | -0.025 | 0.016 | -0.052 | -0.019 | 0.032 | -0.09 | -0.009
SEC31A (UniProt O94979) | -0.053 | -0.052 | 0.015 | 0.019 | 0.102 | 0.054 | 0.064 | -0.032 | 0.098 | 0.052 | -0.035 | -0.354 (active) | 0.021 | 0.034 | -0.044 | 0.018 | 0.046 | 0.018 | 0.051 | -0.11
SCAF11 (UniProt Q99590) | -0.089 | 0.154 | -0.079 | -0.275 | 0.003 | -0.158 | -0.031 | 0.035 | -0.034 | 0.165 | 0.145 | 0.153 | -0.092 | -0.074 | -0.007 | 0.176 | -0.142 | -0.04 | 0.148 | 0.25
RNASEH2A (UniProt O75792) | -0.023 | -0.018 | 0.022 | 0.046 | 0.142 | -0.102 | -0.024 | -0.063 | 0.046 | 0.039 | -0.062 | -0.075 | 0.068 | 0.061 | -0.002 | -0.061 | -0.118 | 0.013 | -0.019 | -0.394 (active)
SIDT2 isoform 2 (UniProt Q8NBJ9) | -0.021 | 0.019 | -0.025 | -0.367 (active) | 0.042 | 0.019 | -0.033 | 0.017 | 0.038 | -0.148 | -0.035 | 0.055 | -0.026 | 0.002 | -0.014 | 0.069 | -0.041 | 0.019 | 0.024 | -0.02
RRP9 (UniProt O43818) | -0.03 | 0.057 | -0.046 | -0.081 | 0.095 | -0.026 | -0.074 | 0.009 | 0.047 | -0.084 | 0.09 | 0.148 | -0.049 | -0.107 | -0.017 | 0.136 | -0.113 | -0.129 | 0.039 | 0.236
